TAR Tat displ = TAR RNA-Tat peptide displacers, HIV-1, primary screen, biochemical, FRET, FAM/TAMRA-labeled Tat; HIV-1 TAR RNA, Tat peptide displacement FRET; stronger effect = higher value; z-score (concentration not given with the values); 0.6% of 100,000 active; active = z-score of 3 or more in at least 2 runs
CDC25B-CDK2 inh = primary biochemical HTRF screen for blockers of M-phase inducer phosphatase 2 binding to CDK2/cyclin A | HTRF CDC25B-CDK2/CyclinA binding, anti-His/anti-Flag; stronger effect = higher value | z-score (no concentration beside the values) | 0.72% of 94,000 active; in the data active = z-score above about 3.2
Starred values were filed as active, the others as inactive; . = no result shown. Sampled rows, rich in hits. Any-hit rate of the full collection: about 0.86%.

SMILES	TAR Tat displ	CDC25B-CDK2 inh
COc1cc(O)c2c(c1)C(=O)c1cc(C)cc(O)c1C2=O	1.82	.
COc1ccc(Nc2nc(N3CCCC3)nc3c2cnn3C)cc1	1.34	.
COc1ccc(C2CC(=O)Nc3nc(SCc4ccccc4)[nH]c(=O)c32)cc1Br (centres undefined)	0.73	-0.72
O=C(COCc1cc(-c2ccc3c(c2)OCO3)on1)NCCc1cccs1	-0.09	.
CC(=O)C1=C(O)C(=O)N(CCCN2CCOCC2)C1c1ccc2c(c1)OCO2 (centres undefined)	.	-2.06
CC(=O)Oc1cc(OC(C)=O)c2c(c1)O[C@H](c1ccc(OC(C)=O)c(OC(C)=O)c1)[C@@H](OC(C)=O)C2	0.8	.
O=C1NC(=S)N/C1=C/c1ccc(-c2cc(C(=O)O)ccc2Cl)o1	.	3.65*
CCCc1nn2c(=O)cc(CSc3nc(-c4ccccc4Cl)nc4cc(=O)[nH]n34)nc2s1	0.06	.
O=S(=O)(Nc1ccc(F)c(F)c1)c1ccc(N2CCCCS2(=O)=O)cc1	1.23	.
O=C(NCc1cccs1)C(=O)NCC(c1cccs1)S(=O)(=O)c1ccccc1 (centres undefined)	1.07	.
O=C(NCCCN1CCCC1=O)c1[nH]nc2c1CCc1ccccc1-2	-0.36	.
O=C(Nc1ccc2c(c1)OCCO2)c1cnn(-c2ccccc2)c1-n1cccc1	0.95	-2.68
CS(=O)(=O)CC[C@@H](C(=O)NC1CCCC1)N1Cc2ccccc2C1=O	1.25	-0.24
CCOc1ccc(C2CC(=O)N3CN(Cc4cccnc4)CSC3=C2C#N)cc1 (centres undefined)	-2.24	6.77*
O=C(O)c1cc(O)c(O)c(O)c1	6.76*	.
CCOC(=O)c1c(C)oc2c1c(CN1CCCC(C(=O)OCC)C1)c(O)c1ccccc12 (centres undefined)	.	-0.68
CC(=O)c1cc(-c2ccc(Cl)cc2)no1	.	-1.73
N[C@H](C(=O)O)[C@H]1C[C@@H]1C(=O)O	.	7.72*
CCc1nnc2c3ccccc3nc(Nc3ccc(F)cc3)n12	1.71	.
CNC(=O)C1=Cc2sc3c(c2CS1)CCCC3	-0.32	.
O=C(O)c1nnn(Cc2cccc(Cl)c2)c1C(=O)O	1.9	-0.68
CCc1ccc(C2CC(=O)N3CN(c4ccccc4)CSC3=C2C#N)cc1 (centres undefined)	-1.18	4.46*
Cc1cccc(OCCCn2c(C3CCCO3)nc3ccccc32)c1 (centres undefined)	1.35	-0.16
CCc1ccc(C2CC(=O)N3CN(C4CCCCC4)CSC3=C2C#N)cc1 (centres undefined)	-1.18	3.9*
C=CCOc1ccc(NC(=O)CN2c3ccc(Br)cc3-c3ccccc3S2(=O)=O)cc1	0.24	-0.09
SMILES	TAR Tat displ	CDC25B-CDK2 inh
COC(=O)c1cc(S(=O)(=O)N2CCc3ccccc3C2)cn1C	1.89	-0.63
COc1ccc(NC(=O)C(C)Sc2nnc(Cc3c(C)nc4c(C)cccn4c3=O)n2C)cc1 (centres undefined)	-0.94	7.15*
Cc1nc(-c2cccs2)c(CC(=O)N2CCCC2)s1	-0.62	-1.27
C/C(CC(C)(C)Nc1ccccc1)=N\O	.	14.1*
COc1ccc(N2CSC3=C(C#N)C(c4cccc(OC)c4OC)CC(=O)N3C2)c(OC)c1 (centres undefined)	-0.92	5.65*
CCOC(=O)c1nn(-c2ccccc2)c(=O)cc1N1CCCCC1	-0.26	.
Cc1ccc(-c2noc(CSc3nnc(C)n3-c3ccc(Cl)cc3)n2)cc1	2.8	-0.76
COc1cc(NC(c2nnc(-c3ccccc3)o2)c2ccc(F)cc2Cl)cc(OC)c1 (centres undefined)	-0.6	.
Clc1ccc(Cc2nnc3sc(/C=C/c4ccco4)nn23)cc1	19.1*	4.16*
Cc1cc(O)c2c(c1O)C(=O)c1c(O)cc(C)c(O)c1C2=O	0.53	.
CCOC(=O)CN1CSC2=C(C#N)C(c3ccc(Cl)cc3)CC(=O)N2C1 (centres undefined)	3.29	3.76*
Cc1cccc(CSc2nc3c(c(=O)[nH]2)C(c2ccc(O)c(O)c2)CC(=O)N3)c1 (centres undefined)	12.4*	-0.51
O=C(Nc1ccccc1)Nn1cnnc1	.	-0.44
Cc1ccc(S(=O)(=O)NCc2cccn2Cc2cc(C)ccc2C)c(C)c1	0.57	.
Cn1c(=O)c2c(-c3ccccc3Cl)n(C(CO)(CO)CO)cc2n(C)c1=O	-0.19	-0.91
Cc1cc(C(=O)C(=O)Nc2nnc(-c3ccco3)s2)c(C)n1-c1ccc(Cl)cc1	19*	-1.33
COc1cccc([C@@H]2Nc3ccc(C(=O)O)cc3[C@@H]3C=CC[C@@H]32)c1	13.7*	1.96
O=C(Nc1ccccc1)Nc1ccccc1N1CCOCC1	.	-1.83
O=C(Nc1nnc2n1CCCS2)c1ccccc1	1.54	.
CC1=C(C#N)c2nc(N)c(C#N)c(C)c2/C1=C/c1ccc(-c2ccc(C(=O)O)c(Cl)c2)o1	.	5.09*
O=C(Nc1ccc2c(c1)nc1n2CCN(C2CCCCC2)C1)NC1CCCCC1	-2.97	-1.29
O=C(O)c1ccc(CN2C(=O)CCn3nccc32)cc1	0.42	5.26
CSc1ccc(C(Nc2ccccn2)c2ccc3cccnc3c2O)cc1 (centres undefined)	.	0.04
CC1CCCN(S(=O)(=O)C2CCS(=O)(=O)C2)C1 (centres undefined)	2.67	-1.74
Nc1ccc(O)c(C(=O)O)c1	21.4*	.
SMILES	TAR Tat displ	CDC25B-CDK2 inh
Oc1cc(O)c2c(c1)O[C@H](c1ccc(O)c(O)c1)[C@@H](O)C2	11.4	-0.87
COc1ccc(-c2noc(-c3nnn(-c4ccc(C)c(C)c4)c3N)n2)cc1	4.68*	.
CC1CC(C)CN(C(=O)C2CCN(S(=O)(=O)c3ccc4c(c3)C(C)(C)C(=O)N4C)CC2)C1 (centres undefined)	1.43	-1.59
COCCCN1CCn2c(nc3cc(NC(=O)NC4CCCCC4)ccc32)C1	-8.88	0.2
Cc1cc(C)c2c(n1)nn1c(C)c(CCC(=O)NC3CCCC3)c(C)nc21	2.46	-1.83
O=C1CSc2ccc(S(=O)(=O)NCc3ccco3)cc2N1	1.7	.
CC(C)=CC[C@@H](O)C1=CC(=O)c2c(O)ccc(O)c2C1=O	34.2*	.
CCN(C(=O)c1cc2c(s1)-c1ccccc1S(=O)(=O)C2)c1ccc(F)cc1	1.7	-4.1
O=C(Cn1ncc2c(Cl)cccc21)NCCN1CCCC1	-1.08	-1.8
COc1ccc(CNc2c(S(=O)(=O)c3ccccc3)cnc3cc(OC)c(OC)cc23)cc1	2.15	-0.1
CCc1ccc(-c2nc(CS(=O)CC(=O)NC(C)C)c(C)o2)cc1 (centres undefined)	-0.41	.
CCc1ccc(C(=O)CC2(O)C(=O)N(C(C)C)c3ccccc32)cc1 (centres undefined)	-0.46	15.8*
CCn1c(=O)n(CC)c2cc(N3CCCC3)c(NC(=O)c3ccco3)cc21	0.41	-1.11
N#Cc1c(-c2cccnc2)cc(-c2ccc(F)cc2)nc1N	0.76	-2.37
CSC(=CC(=O)c1sc(-c2cccs2)nc1C)SC	.	-0.06
BrC=C=CCN(CC=C=CBr)Cc1ccccc1	.	4.3*

Source: PubChem
